From PubChem BioAssay (NCI)
Compounds without any hit were thinned out: in the full panel of roughly 83,000, 20% have a hit.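 Results are percent growth after 48 hours of single-concentration exposure. 100 means growth as in untreated cells, lower positive values show inhibition; negative values down to -100 show cell death.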 Unmarked numbers belong to inactive results. Calls of active or inactive are those of the source. The calls were made as follows: active = growth percent below 10; inactive = the rest.

Key:
Assay in all cases: NCI-60 one-dose screen, 48 h (100 = growth as untreated, 0 = no growth, -100 = all killed)
Conditions in all cases: 10 µM unless noted
[1] = test system: BT-549 breast
[2] = test system: MDA-MB-435 melanoma
[3] = test system: SW-620 colon
[4] = test system: MCF7 breast
[5] = test system: HCT-116 colon
[6] = test system: HCC-2998 colon
[7] = test system: KM12 colon

SMILES	growth [1]	growth [2]	growth [3]	growth [4]	growth [5]	growth [6] [%]	growth [7]
COc1ccc2c(c1)OC13Oc4cc(OC)ccc4C=C1CCCCC3=C2	92%	105%	90.7%	75.2%	73.4%	97.7	94.8%
COc1cc(NC(=O)c2cc(O)c(C/C=C(\C)CCC=C(C)C)c(O)c2)cc2c1O[C@]1(C)CC[C@@H](O)C(C)(C)[C@H]1C2	0.27% (active)	10.2%	9.02% (active)	8.42% (active)	10.8%	16.4	7.44% (active)
Nc1c(C(=O)Nc2ccccn2)sc2nc3c(cc12)CCCCC3	52.6%	-25.2% (active)	30%	20.1%	17.1%	30.7	18.8%
COc1cc(C2=NN(C=O)C(c3cccc(Nc4ccnc5cc(C(F)(F)F)ccc45)c3)C2)cc(OC)c1OC (configuration not stated)	56.1%	43.5%	64.6%	38.4%	58.4%	70.1	59.7%
COc1ccc(C(C)c2cc(OC)c(OC)c(OC)c2)cc1 (configuration not stated)	24.6%	-42.6% (active)	27%	13.8%	4.67% (active)	30.2	9.1% (active)
CC(/C=C/c1ccccc1)=N/NC(=O)c1ccncc1	105%	106%	98.7%	93.6%	92.7%	107	105%
Cc1nccc2c3ccc(OCc4cn(-c5ccccc5)nn4)cc3n(CCCc3ccccc3)c12	81.3%	87.7%	69%	51.3%	54%	102	78%
O=C(CN1N=C(c2ccc(F)cc2)CCC1=O)Nc1nccs1	101%	102%	91.6%	93.8%	104%	97.6	107%
C=C1C(=O)O[C@H]2[C@H]1CC/C(COC(=O)n1ccnc1)=C\CC[C@@]1(C)O[C@@H]21	94.8%	99.6%	71.2%	76.8%	81.6%	104	105%
O=C1C(Cl)=C(NCCCN(CCCNC2=C(Cl)C(=O)c3ccccc3C2=O)C2=C(Cl)C(=O)c3ccccc3C2=O)C(=O)c2ccccc21	85.6%	-86.5% (active)	47.6%	-19.9% (active)	4.83% (active)	92.4	80.1%
COC(=O)c1cncc(C(=O)Nc2ccc(-n3cnc4ccccc43)cc2)c1	96.1%	105%	112%	84.7%	103%	116	88.4%
CCCn1c(N)c(C(N)=O)sc1=S	118%	109%	101%	106%	101%	110	97.4%
CNc1cccc2c1C(=O)c1cccc(N)c1C2=O	30.8%	36.1%	63.1%	25%	31.5%	93.9	35.8%
NCCCn1c2c(c3cc(-c4ccn[nH]4)ccc3c1=O)C(=O)c1ccccc1-2	77.3%	63%	24.6%	13%	19.1%	60.6	38.7%
COc1cc(/C=C/CO)cc(OC)c1O[C@@H]1O[C@H](CO)[C@@H](O)[C@H](O)[C@H]1O	104%	102%	94%	93.2%	95.8%	102	105%
Nc1c(C(=O)Nc2ccccn2)sc2nc3c(cc12)CCCC3	44%	-24.6% (active)	40.2%	24.2%	13.6%	57.1	30.8%
